CYP2C19 activ: activators of human cytochrome P450 2C19; 96,000 tested, under 10 active; recombinant CYP2C19, luciferin-H EGE luminescence; stronger effect = higher value; 0 = fully inhibited enzyme, 1 = untreated enzyme; P33261; activation factor at 5 µM;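 active = activation factor of at least 2 at 5 µM in the primary screen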;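 note: 0 = wells with 2.5 mM tranylcypromine and 1 = vehicle-only wells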
Target sequence (P33261 whole entry, looked up): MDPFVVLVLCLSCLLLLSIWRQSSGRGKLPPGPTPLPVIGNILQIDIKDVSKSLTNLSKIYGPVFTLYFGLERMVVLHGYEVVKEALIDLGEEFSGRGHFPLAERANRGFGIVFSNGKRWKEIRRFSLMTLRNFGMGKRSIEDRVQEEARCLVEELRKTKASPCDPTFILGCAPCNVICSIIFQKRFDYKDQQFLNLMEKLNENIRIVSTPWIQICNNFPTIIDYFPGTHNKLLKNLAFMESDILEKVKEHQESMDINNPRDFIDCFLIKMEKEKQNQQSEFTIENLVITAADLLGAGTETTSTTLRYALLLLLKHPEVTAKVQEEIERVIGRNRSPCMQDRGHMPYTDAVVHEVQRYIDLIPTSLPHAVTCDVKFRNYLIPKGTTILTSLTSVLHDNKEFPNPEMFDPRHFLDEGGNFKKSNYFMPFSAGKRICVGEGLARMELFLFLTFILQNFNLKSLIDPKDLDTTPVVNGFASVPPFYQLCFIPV
CYP2C19 inh: blocks human cytochrome P450 2C19 | P33261 | CYP2C19 Supersomes, luciferin-H EGE luminescence, 30 min | inhibition, % at 5 µM | 96,000 tested, 21% active | AID 778;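 active = CYP2C19 inhibition above a set limit at 5 µM in the primary screen, cut at about 50% in these data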;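 note: plate controls were negative control wells for no effect and 2.5 mM tranylcypromine positive control for full effect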
CYP2C9 inhib: blocks human cytochrome P450 2C9 | CYP2C9 Supersomes, luciferin-H conversion, luminescence | inhibition, % at 5 µM | 96,000 tested, 20% active;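 active = blocking of liver enzyme CYP2C9 beyond about 50% at 5 µM, limit read from the data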
CYP2C9 activ: activators of human CYP2C9; P11712; recombinant CYP2C9, luciferin-H conversion, luminescence; stronger effect = higher value; factor 1 = untreated enzyme, 0 = blocked; activation factor at 5 µM; 96,000 tested, 1.4% active; AID 1024;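 active = activation factor of 2 or more for CYP2C9 at a 5 µM dose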;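 note: 0 = sulfaphenazole-blocked wells and 1 = vehicle-only wells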
Cav32 inh: blocks human Cav3.2 T-type calcium channel; O95180; Cav3.2-expressing cells, Fluo-4 calcium fluorescence FDSS; stronger effect = lower value; B-score at 10 µM; 100,000 tested, 4% active; AID 449739;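 active = single-dose well whose peak fluorescence ratio is a statistical outlier from its plate by either plate-standardised score or position-corrected B-score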
* hit, by the source's call; . = no result given. Shown are actives, neighbours in structure and some others; about 27% of the full set was active somewhere.

SMILES | CYP2C19 activ | CYP2C19 inh | CYP2C9 inhib | CYP2C9 activ | Cav32 inh
CC(=O)Nc1ccc(S(=O)(=O)NC(CC(=O)NCCC2=CCCCC2)C(C)C)cc1 (stereo unspecified) | 0.1 | 94.9* | 31.9 | 0.7 | 0.72
O=C(CSC1CC(=O)N(CC(c2ccccc2)c2ccccc2)C1=O)Nc1ccc(Cl)cc1 (stereo unspecified) | 0.5 | 53.4* | 85.3* | 0.1 | -7.44*
Cc1ccc(NC(=O)c2ccccc2O)cc1 | . | . | . | . | -1.7
CCc1cc(C)cc(OCCNC(=O)c2cncc(Br)c2)c1 | 0.3 | 71.6* | 23.1 | 0.8 | -3.08
CCn1c(N)c(C(=O)NC2CCCCC2)sc1=S | . | . | . | . | 0.773
O=C(NCCCCc1ccccc1)C1CC(c2ccc(C(F)(F)F)cc2)=NO1 (stereo unspecified) | . | . | . | . | -0.709
CCN(CC)S(=O)(=O)c1ccc2oc(SCC3CN=C(c4ccc(OC)cc4)S3)nc2c1 (stereo unspecified) | 0.5 | 47.0 | 78.8* | 0.2 | -1.47
CC1CCN(C(=O)C2CCN(C(=O)c3cc4sccc4n3Cc3ccc(F)cc3)CC2)CC1 | 0.7 | 31.1 | 72.9* | 0.3 | -4.1*
CCN(C(=O)CSc1ccc2c(c1)OCCO2)C1CCS(=O)(=O)C1 (stereo unspecified) | 0.6 | 35.6 | -6.1 | 1.1 | -0.143
Cc1ccc(NC(=S)C2=C(O)c3ccccc3N(C)S2(=O)=O)cc1 | 1.1 | -10.1 | 100.0* | 0 | -2.51
Cc1ccc(C)c(NC(=S)NC(NC(=O)Cc2ccccc2)C(Cl)(Cl)Cl)c1 (stereo unspecified) | 0.5 | 50.2* | 36.4 | 0.6 | -0.178
O=C(NCc1ccco1)c1ccc(Cn2c(=O)c3ccccc3n(Cc3cccc(F)c3)c2=O)cc1 | 0.2 | 80.3* | 60.8* | 0.4 | -0.302
O=C(CSc1nc2c(c(=O)n1-c1ccc(Cl)cc1)SCC2)Nc1nccs1 | 1.1 | -11.8 | -11.6 | 1.1 | 0.339
CCc1cc2cc(C(=O)Nc3ccc(C)cc3)sc2s1 | . | . | . | . | -1.48
COc1ccc(Nc2cc(C(=O)NCCCN3CCOCC3)c3ccccc3n2)c(OC)c1 | 1 | 3.0 | 25.1 | 0.7 | 1.35
O=S(=O)(NC1CCCC1)c1ccc(S(=O)(=O)N2CCN(c3ccccc3)CC2)cc1 | 1.1 | -5.0 | 16.0 | 0.8 | 0.55
Cc1nnc(SCC(=O)n2c3c(c4ccccc42)CCCC3)s1 | 0.7 | 34.3 | -30.7 | 1.3 | -0.585
CCn1c(SCC(=O)c2ccc(C)cc2)nnc1-c1ccoc1C | 0 | 97.6* | 34.7 | 0.7 | -0.443
CC(=O)c1cccc(NC(=O)NCCS(C)=O)c1 (stereo unspecified) | 1.1 | -14.0 | -11.1 | 1.1 | 0.422
CC(C(=O)OCn1nnc2ccccc2c1=O)N1C(=O)c2ccccc2C1=O (stereo unspecified) | 1.1 | -6.9 | -7.1 | 1.1 | -1.01
CCOC(=O)C(O)(CC(=O)c1ccc(OC)cc1)C(F)(F)F (stereo unspecified) | . | . | . | . | -0.235
Cc1nn(C)c(C)c1/C=N/NC(=O)c1csc2ccccc12 | 0.9 | 7.6 | 8.9 | 0.9 | 0.361
CC1CCc2nc(NC(=O)c3ccco3)sc2C1 (stereo unspecified) | 0.3 | 66.4* | 55.7* | 0.4 | -1.03
CCOc1ccc(OCc2ccc(C(=O)NCc3cccnc3)o2)cc1 | 0.6 | 43.0 | 37.4 | 0.6 | -0.287
COc1ccc(-n2c(C)cc(C(=O)CSc3nnc(-c4ccoc4C)n3C)c2C)cc1 | 0.4 | 56.6* | 54.0* | 0.5 | -0.0375
SMILES | CYP2C19 activ | CYP2C19 inh | CYP2C9 inhib | CYP2C9 activ | Cav32 inh
O=C(Nc1ccc(Nc2ccccc2)cc1)c1ccco1 | 0.3 | 67.0* | 82.4* | 0.2 | -0.934
COc1ccc(OC)c(C2NC(=O)c3sc(=S)n(-c4ccccc4)c3N2)c1 (stereo unspecified) | 0.4 | 56.6* | 61.6* | 0.4 | -2.87
CCc1ccc(N(C(=O)Cc2cccs2)C(C(=O)NC2CCCCC2)c2cn(C)nc2C)cc1 (stereo unspecified) | 0.3 | 73.3* | 39.5 | 0.6 | -1.2
COc1cccc(C(=O)/C=C/Nc2cccc(O)c2)c1 | 0.1 | 91.3* | 28.1 | 0.7 | -2.13
COc1cc(/C=C\C(=O)NCc2ccc3c(c2)cc(C)n3C)cc(OC)c1OC | . | . | . | . | -0.278
O=C(c1ccc(Br)cc1)C1CCc2occc2C1=O (stereo unspecified) | 0 | 97.1* | 65.8* | 0.3 | 0.295
COc1ccc(-n2nc(C(=O)NCC(=O)NCc3ccco3)c3ccccc3c2=O)cc1Cl | 1 | -1.6 | 36.5 | 0.6 | 0.473
COc1ccc(OC)c(Nc2cc(-c3ccccc3)nc(N)n2)c1 | 0.2 | 79.7* | 78.7* | 0.2 | -4.47*
CN(C)c1ccnc(N(Cc2ccccc2)Cc2ccccc2)c1C#N | 0 | 96.2* | 95.0* | 0.1 | -1.13
CCOc1ccc(OCc2ccc(C(=O)Nc3cccnc3)o2)cc1 | 0.7 | 27.1 | 28.7 | 0.7 | 0.0292
O=C(CN1CCN(c2ccccn2)CC1)N1c2ccccc2CCc2ccccc21 | . | . | . | . | -1.56
O=C(CNC(=S)NC(=O)c1ccco1)c1ccccc1 | 0.9 | 5.5 | -35.5 | 1.4 | 0.5
CCOC(=O)c1sc(NC(=O)CN(CC(C)C)CC(C)C)c(C(=O)OCC)c1C | 0.7 | 34.7 | 62.2* | 0.4 | -1.67
C/C=C/C(=O)N1CC2(CC(c3cccc(NC(=O)COc4ccc(Cl)cc4)c3)=NO2)C[C@@H]1C(N)=O (stereo partly specified) | . | . | . | . | 0.224
CCN1CC(O)=C(c2nc3ccccc3s2)C1=N | 0.7 | 31.4 | 8.3 | 0.9 | -0.00668
COc1cccc(COc2ccccc2C2Nc3ccc(Br)cc3C(=O)N2NC(=O)c2ccncc2)c1 (stereo unspecified) | 0.3 | 68.9* | 84.8* | 0.2 | .
Cc1ccc(S(=O)(=O)N2CCN(CC(=O)NC(=O)NCc3ccccc3)CC2)cc1C | 0.9 | 11.0 | -1.5 | 1 | 0.761
CC1Sc2ccccc2N(CC(=O)N(C(C)C)C(C)C)C1=O (stereo unspecified) | 0.7 | 26.3 | -5.0 | 1.1 | 0.059
COc1ccc(CNC(=O)C2CCCN2C(=O)NC2CCCCC2)cc1 (stereo unspecified) | 0.9 | 13.0 | 5.0 | 0.9 | 1.02
O=[N+]([O-])c1ccc(Sc2n[nH]c(-c3ccc(Cl)cc3Cl)n2)nc1 | 0.9 | 14.2 | 9.1 | 0.9 | -2.56
COc1ccc(N(CC(=O)Nc2ccccc2C(=O)NCCc2ccccc2)S(C)(=O)=O)cc1OC | 0.2 | 82.1* | 99.0* | 0 | 0.0576
CSc1nsc(SCC(=O)NC2CCCCC2)n1 | 0 | 95.9* | 1.4 | 1 | 0.0331
CC(Oc1ccc(Cl)cc1Cl)C(=O)Nc1cccnc1 (stereo unspecified) | . | . | . | . | 1.95
O=C(Nc1ccc2nc(-c3cccnc3)[nH]c2c1)c1ccco1 | 0.9 | 9.5 | 17.2 | 0.8 | -0.049
COc1cc(/C=N/NC(=O)C2c3ccccc3Oc3ccccc32)ccc1O | 0.9 | 8.4 | 52.7* | 0.5 | 0.0145
Cc1ccc(C(=O)N2CCN(c3cc(=O)[nH]nc3-c3ccccc3)CC2)cc1 | 1 | 0.5 | -8.3 | 1.1 | 0.0181
Cc1cc(C)nc(SCC(=O)c2ccc([N+](=O)[O-])cc2)n1 | 0.1 | 92.2* | 20.5 | 0.8 | -0.589

Bioassay records deposited in PubChem BioAssay by several laboratories.
